# Assay outcomes: PubChem, National Center for Advancing Translational Sciences (NCATS)
# This excerpt belongs to a sample that is enriched for hits.
# Pf Dd2 growth: qHTS Primary assay for Inhibitors of Plasmodium falciparum Dd2 growth in vitro. Potency, µM (top dose mostly 28.9 µM), without a hit: top-dose activity, negative = inhibition, hits mostly inhibitors. P. falciparum Dd2 growth, SYBR Green, 72 h. 120,000 tested, 4.3% active. AID 1347417, 2020; active = well fitted inhibition curve with a large enough effect;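 also: plate controls were DMSO vehicle for no effect and reference drug for full effect; nearly all actives have a fitted effect of over 65% in size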
#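 Readout: SYBR Green fluorescence, 485 nm excitation, 535 nm emission, after ~16 h lysis at 37C. Before that, Dd2-infected red cells (2.5% hematocrit) grew 72 h with compound, 29 uM top final concentration.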
# * marks the source's active call; other numbers are inactive results; i = inactive; [ ] = another dose, or the depositor's remark. Potency is read from the fitted curve at half-maximal effect.
SMILES,Pf Dd2 growth
O=C(c1ccc(F)c(Cl)c1)N1CCC2(CC1)CN(c1ccccc1)C2=O,-24%
CCc1nnc([C@@H]2CC(F)(F)CN2C(=O)c2cnco2)o1,26%
COc1ccc(-c2nc(C3CC(=O)N(c4ccc(C)cc4)C3)no2)c(C)c1 (stereo not given),39%
CCOC(=O)c1cnc2c(ccc3ccccc32)c1Nc1ccc(OC)cc1OC,0%
CN(Cc1ccccc1)C(=O)c1ccc(CSc2nc3cccnc3n2Cc2ccccc2F)cc1,-18%
COc1ccc(CC(=O)N2CC[C@@H](CC(=O)O)[C@@H](CCN(CCN3CCOCC3)c3ccccc3)C2)cc1,i
CCc1nc2c(c(-c3ccc(OC)cc3)n1)CN(C(=O)c1ccc(OC)cc1)CC2,-15%
CN1CCc2[nH]nc(C(=O)N[C@H](c3ccccn3)C3CC(O)C3)c2C1 (stereo not given in full),-6%
O=C([C@@H]1C[C@H](Oc2cccnc2)CN1C(=O)c1cccnc1)N1CCCC1,15%
CCc1cc(N2CCC(Cc3nncn3C)CC2)nc(N2CCOCC2)n1,-8%
O=C(c1cc2ccc3cccnc3c2[nH]1)N1CCN(c2ccccc2)CC1,i
CNC(=O)[C@@H]1CN(C(=O)c2cc(C)n(CCOC)c2C)C[C@H]1c1n[nH]c(C)n1,-15%
O=C(c1ccoc1)N1CCCC(CN2CCCC2)CC1 (stereo not given),-20%
O=C(Nc1cccc(F)c1)N1Cc2[nH]cnc2C[C@H]1c1nc(-c2ccc(C(F)(F)F)cc2)no1,i
CC(C)(C)OC(=O)N1CCC(c2c(C(=O)NCCc3ccccc3)cnn2-c2ccc(F)cc2F)CC1,5.6µM*
COc1cc2c(cc1OC)C(COc1ccc3c(C)cc(=O)oc3c1)N(C(=O)CC(C)C)CC2 (stereo not given),11µM*
COc1cccc(-c2nnc(SCC(=O)N(C)C3CCCCC3)o2)c1,0%
O=C1CCN(C(=O)C2CCN(C(=O)CN3CCCC3=O)CC2)CCCCCCN1,25%
CCOc1ccccc1C1NC(=O)N(CC(=O)Nc2cccc(C(F)(F)F)c2)C2=C1C(=O)OC2 (stereo not given),-9%
CC(C)c1nc2c(c(-c3ccc(Cl)cc3)n1)CCN(Cc1cccc3ccccc13)CC2,11µM*
O=C(COc1ccc(F)cc1)N1C[C@@H](CO)[C@H](c2ccncc2)C1,-4%
CCc1ccc(N2CC(c3noc(-c4ccc(OC)nc4)n3)CC2=O)cc1 (stereo not given),37%
CCn1nc(-c2ccccc2CN2CCOCC2)nc1N(C)C,-7%
CCN(CC)Cc1cnc2c(C(=O)N3CCN(c4ncccn4)CC3)cnn2c1,9%
CO[C@H]1[C@H](NC(=O)C2CCN(C(C)=O)CC2)c2ccccc2C12CCNCC2,-9%
SMILES,Pf Dd2 growth
COc1ccc(OC2CN(C(=O)c3ccc(C(F)(F)F)cc3)C2)cc1,60%
CN1c2cc(C(=O)Nc3ccccc3)ccc2C(=O)N2CCCCC21 (stereo not given),i
CC(C)CNc1ccc2c(n1)C(C)(C(=O)Nc1ccn(C)n1)CN(Cc1ccccc1)C2 (stereo not given),-14%[44.1 µM]
CC(C)CN1CCN(C(=O)C2CCCN(S(C)(=O)=O)CCC(=O)NCC2)CC1 (stereo not given),-3%
O=C(C1CC1)N1CCc2cc(Br)cc(S(=O)(=O)Nc3ccc(F)c(F)c3)c21,0%
Cc1cn2nnc(C(=O)N3CCC(C(=O)NCc4ccccc4Cl)CC3)c2c(=O)[nH]1,-8%
O=C1CCN(S(=O)(=O)c2ccccc2)CCCN(C2CCCCCC2)CCN1,10µM*
O=C(NCCC1CCN(C(=O)Nc2cc(F)ccc2F)CC1)c1ccc2nc[nH]c2c1,i
Cn1cc(CN2CCC(C3CCN(S(C)(=O)=O)CC3)C2)c2ccccc21 (stereo not given),3.5µM*
COc1ccc(-c2nc(C)nc3c2CCN(Cc2cc(C)on2)CC3)cc1,-13%
O=C(Cn1nc2n(c1=O)CCCCC2)NCCC1=CCCCC1,-48%
CCc1cc(=O)n(CC(=O)Nc2cc(OC)c(OC)c(OC)c2)c(-c2ccccc2)n1,11µM*
COC1C(=O)N(C2CCN(C(=O)CCc3c[nH]c4ccccc34)CC2)C12CCOCC2 (stereo not given),-11%
CN1C[C@H](O)C[C@H]1c1nc(-c2ccc(OC(F)(F)F)cc2)no1,i
CCc1noc(-c2cn(C3CCN(C(=O)c4ccsc4)CC3)nn2)n1,i
CCC[C@@H]1CN(C(=O)c2ccc(OC)o2)C[C@H]1C(=O)O,-5%
Cn1cnnc1CC1CCN(C(=O)NC2CCCCC2)C1 (stereo not given),i
Cc1ccc(NC(=O)CN2C(=O)NC3(CCCCC3)C2=O)c(C)c1,3%
O=C1CCC2(CCN(C/C=C/c3ccccc3)CC2)CN1CCCn1ccnc1,10µM*
CCOc1ccccc1CN1C[C@@H](CO)[C@H](NC(=O)C2CC2)C1,7.9µM*
Cc1noc(C)c1Cc1ccc(C(=O)N2CCC(C)(c3noc(-c4ccccn4)n3)CC2)o1,-8%
COc1ccc(C(CNC(=O)c2oc3cc(C)c(Cl)cc3c2C)N2CCCCC2)cc1 (stereo not given),1%
Cc1ccc(C)c(NC(=O)Cn2c(=O)n(Cc3ccc4c(c3)OCO4)c(=O)c3ccc(C(=O)NC4CCCCC4)cc32)c1,i
Cc1cc(C)cc(Nc2cc(-c3ccccc3)nc(C)n2)c1,11µM*
COc1ccc(CSc2nc3ccncc3n2CC(=O)Nc2cc(C)cc(C)c2)cc1,49%
SMILES,Pf Dd2 growth
Cc1cnc(CC2CCN(C(=O)CCc3c[nH]c4ccccc34)C2)n1CC1CC1 (stereo not given),i
Cc1ccc(-c2noc([C@@H]3CCCN3C(=O)Cc3ccccc3Cl)n2)cc1,i
Cc1cccc(Cn2c(SCc3ccc(C(=O)NCc4ccccc4F)cc3)nc3cccnc32)c1,-27%
O=C(NC1CCN(c2cc(-c3ccc(Cl)cc3)[nH]n2)CC1)c1ccncc1,i
Cc1cc(N2CCCCC2)nc2ccc(NC(=O)c3cccc(F)c3)cc12,i
O=C(c1ccc(CSc2nc3ccncc3n2Cc2cccc(F)c2)cc1)N1CCCCCC1,8.9µM*
CC(=O)N1CCCN(C(=O)c2cnc3cc(C)nn3c2)CC1,14%[44.1 µM]
O=C(Nc1ccc2ncnc(N3CCCCC3)c2c1)c1ccccc1Br,i
CN(C)c1ccc(CNC(=O)C2CCN(Cc3cc4ccccc4n3Cc3ccccc3)CC2)cc1,11µM*
CCCc1ccc(C(=O)N2C[C@@H](CN(C)C)[C@@H](CO)C2)cc1,-12%
CCc1nccc(CN2CCCC(CC3CC3)(C(=O)O)C2)n1 (stereo not given),-8%
COc1ccc(Cl)cc1C(=O)N1CCCN(c2cc(-c3ccc(F)cc3)[nH]n2)CC1,i
CCCN(CC1CCOC1)S(=O)(=O)c1ccc(F)cc1 (stereo not given),34%[5.79 µM]
CCCCOc1c(CNC(C)c2ncccc2C)cccc1OC (stereo not given),5.6µM*
CCn1c(C)c(C)c2cc(C(=O)NCCCN3CCCCC3)ccc21,i
CCc1ccc(C2=CC(c3c(F)cccc3Cl)n3c(nc4ccccc43)N2)cc1 (stereo not given),24%
O=C(N[C@@H]1CNC[C@H]1O)C1CCN(c2nc(-c3ccccc3)nc3c2CCC3)CC1,-8%
c1ccc(-c2[nH]ncc2CN2CCCC(N3CCN(c4ccccc4)CC3)C2)cc1 (stereo not given),-3%
CSc1ccc(CNC(=O)C2CCN(C(=O)c3ncn4c3COC(c3ccccc3)C4)CC2)cc1 (stereo not given),i
CCCCNC(=O)c1noc(-c2ccc(C#N)cc2)n1,i
